Measured values from PubChem BioAssay (Tox21).
Results filed as inconclusive are left out. A number with no mark means an inactive call. Calls of active or inactive are those of the source. Calls come from the whole dose curve.

Experiment: qHTS assay for small molecules that induce genotoxicity in human embryonic kidney cells expressing luciferase-tagged ATAD5 - cell viability (AID 651634); note: nearly all actives have a fitted effect of over 25% in size
Conditions: HEK293T ATAD5-luc cells viability, CellTiter-Fluor, 15.5 h; series mostly up to 83.3 µM; activity, negative = cytotoxicity: at the top concentration
Excerpt: National Center for Advancing Translational Sciences [NCATS]
NIH Chemical Genomics Center [NCGC]
U.S. Environmental Protection Agency [EPA]
National Institutes of Environmental Health Sciences [NIEHS]
National Toxicology Program [NTP]
U.S. Food and Drug Administration [FDA]
Enhanced Level of Genome Instability Gene 1 (ELG1; human ATAD5) protein levels increase in response to various types of DNA damage. Using a luciferase reporter-gene tagged with ElG1, a cell-based assay [developed by Kyungjae Myung, NHGRI, NIH] was used to measure the induction of ATAD5 in human embryonic kidney cells (HEK293T). So, increase in luciferase activity can be used to identify the compounds that cause genetic stress. In addition to genotoxicity, these cells were also used to test for cytotoxicity by measuring the protease activity within live cells.
Tox21 Assay Protocol Summary:
For cytotoxicity screening, 2,000 cells in 5 uL/well were dispensed into white, solid-bottom 1536-well plates using a Multidrop Combi (Thermo Scientific) dispenser. Following transfer of 23 nL compound or DMSO vehicle by a pin tool, the plates were incubated 15.5 hr at 37C and 5% CO2. 1 ul CellTiter-Fluor reagent (Promega, Madison, WI) was then added to each plate and following 30 min incubation at 37C, fluorescence intensity was quantified on a ViewLux CCD-based plate reader.
% is set by controls: 0 for no effect and ±100 for the full control effect.

SMILES	activity, negative = cytotoxicity	Potency
O=[Si]=O	9.38%	
Cn1c(=O)c2c(ncn2CC2OCCO2)n(C)c1=O	13.6%	
O=S(=O)(O)CCO	-6.22% [at 95.3 µM]	
CCCCCCCCOC(C)=O	25.6%	
CO[Si](CCCS)(OC)OC	8.9%	
CCCCCCCC/C=C\CCCCCCCC(=O)OC[C@@H](O)[C@H]1OC[C@H](O)[C@H]1O		inactive
CCC1Nc2cc(Cl)c(S(N)(=O)=O)cc2S(=O)(=O)N1 (stereo not given)	13%	
Nc1c(NC/C=C\COc2cc(CN3CCCCC3)ccn2)c(=O)c1=O	-19.7%	
CC1CCC(C(C)(C)S)C(=O)C1 (stereo not given)	9.73%	
NS(=O)(=O)c1ccccc1OC(F)(F)F	18.2%	
COc1cccc2sc(N)nc12	-3.8% [at 95.3 µM]	
c1ccc(CNc2ncnc3nc[nH]c23)cc1	7.25%	
CCC(O)C(C)(C)C (stereo not given)	-10.5% [at 95.3 µM]	
C=C[Si](C)(C)O[Si](C)(C)C=C	11.4%	
NC(=O)NNC(N)=O	7.58%	
CCCCC[Si](OCC)(OCC)OCC	-7.29%	
CC(C)C(=O)c1ccccc1	17.8%	
CCCCCCCCC(=O)OCC	-17.9%	
C=CCOC(=O)c1ccc(C(=O)OCC=C)c(C(=O)OCC=C)c1	17.6%	
Cc1cc(C)cc([N+](=O)[O-])c1	3.33% [at 95.3 µM]	

SMILES	activity, negative = cytotoxicity	Potency
C=CC(C)(O)CC/C=C(\C)CC (stereo not given)	12.4%	
Nc1cc(Cl)cc(S(=O)(=O)O)c1O	-8.12% [at 95.3 µM]	
CC(C)=CC(C)(C)C	11%	
CC(=O)OC(C)c1ccccc1 (stereo not given)	20.2%	
CN(C)CCCNCCC#N	10.5%	
CCCCCC1Nc2cc(C(F)(F)F)c(S(N)(=O)=O)cc2S(=O)(=O)N1 (stereo not given)	9.44%	
COC(OC)C(C)c1ccccc1 (stereo not given)	8.84%	
C[C@@H]1C[C@H]2[C@@H]3C[C@H](F)C4=CC(=O)C=C[C@]4(C)[C@@]3(F)[C@@H](O)C[C@]2(C)[C@@]1(O)C(=O)CO	14.5% [at 39.1 µM]	
CCOC(=O)OCC/C(SC(=O)OCC)=C(\C)N(C=O)Cc1cnc(C)nc1N	-13.1%	
CC(C)COC(=O)COc1ccc(Cl)cc1Cl	12.2%	
CC(=O)OC(C(=O)c1ccccc1)c1ccccc1 (stereo not given)	5.19% [at 95.3 µM]	
CN(C)CCOCCN(C)CCO	13%	
CC(=O)c1ccc2c(c1)CCCC2	2.71%	
CCOC(=O)C(C)(C)C	13.3% [at 95.3 µM]	
N#CCCOCCOCCC#N	18.9%	
Cc1ccccc1OCC1CO1 (stereo not given)	8.89% [at 95.3 µM]	
NC(=O)NC(=O)Cc1ccccc1	4.92%	
O=CN1CCOCC1	8.31%	
Cc1cccc(Nc2ccncc2S(=O)(=O)NC(=O)NC(C)C)c1	19.6% [at 39.1 µM]	
O=C1OC(=O)c2cc(Oc3ccc4c(c3)C(=O)OC4=O)ccc21	5.63%	
